# Measured values reported in PubChem BioAssay AID504834 (National Center for Advancing Translational Sciences (NCATS), 2011).
# Screen size: about 320,000 compounds; about 22,000 (6.9%) were called active. Not shown: some 27% with an inconclusive outcome. The call rests on the fitted dose curve; in most records, active means well fitted inhibition curve with a large enough effect; inconclusive means small, poorly fitted or top-dose-only effect, or another doubt; inactive means no such curve, though single readings can be large or run the other way. The full list was thinned out, with actives kept by preference.
# Test: Primary qHTS for delayed death inhibitors of the malarial parasite plastid, 96 hour incubation
# Conditions: P. falciparum luciferase reporter growth; series mostly up to 28.7 µM; activity change, negative = inhibition: at the top concentration
# Outline: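 Plates of compound plus infected erythrocytes (2% hematocrit, 0.05% parasitemia final) incubate 96 hours, 37 C, 5% CO2. Detection reagent added; reduced luminescence from the parasites' luciferase reporter flags inhibition.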
# On the % scale 0 is the no-effect control and ±100 the full control effect; potency means the concentration at half of the fitted maximal effect.
Compound,"activity change, negative = inhibition",Potency
O=C(CNC(=O)[C@@H]1Cc2ccccc2CN1)NC1CCCCC1,38.7% (inactive),
COc1ccc(C2CC(=O)NC(=O)C2)cc1,31.5% (inactive),
Cc1noc(C)c1C(=O)NCCc1ccc(S(N)(=O)=O)cc1,29.7% (inactive),
CCc1cc2c(=O)n(-c3ccccc3)c(SCC(=O)O)nc2s1,12.5% (inactive),
O=C1NCCn2nc3ccccc3c21,0% (inactive),
CC(C)c1ccc2c(c1)c(SC(C)(C)C)c(CC(C)(C)C(=O)O)n2Cc1ccc(Cl)cc1,,7.38 µM (active)
FC(F)(F)c1nc2ccccc2nc1N/N=C/c1ccc(Cl)cc1,37.3% (inactive),
CCCC1=Nc2cc(C(=O)NCc3ccco3)ccc2Sc2ccccc21,,2.94 µM (active)
CCc1noc(C)c1C(=O)Nc1nc2ccc(OC)cc2s1,55.7% (inactive),
CN(CC1CCCN(CCc2cccc(C(F)(F)F)c2)C1)C(=O)c1ccc2nc[nH]c2c1 (configuration not stated),15.5% (inactive),
Cn1cc(Cl)c(C(=O)NNC(=S)Nc2cccc(Cl)c2)n1,25.8% (inactive),
CCN(CC)c1ccc(C(=O)N/N=C(\C)c2cccc(OC)c2)cc1,-11.7% (inactive),
Cc1ccc(Cl)c(NC(=O)CN2CCN(C=O)CC2)c1,23.5% (inactive),
CCOC(=O)c1cc2c(nc1NC(=S)Nc1ccccc1)CC(C)(CC)OC2 (configuration not stated),,13.1 µM (active)
COc1cccc(C(=O)CC(=O)C(=O)Nc2ccc([N+](=O)[O-])cc2C)c1,7.8% (inactive),
Cn1c(=O)c2c(-c3cccc(Br)c3)c(C#N)c(N)nc2n(C)c1=O,23.3% (inactive),
CCN1N=C(c2ccccc2)CCC1=O,49.6% (inactive),
CN(CC(=O)Nc1c(Cl)cccc1Cl)C(=O)c1ccncc1,41.8% (inactive),
CCc1ccc(C2C(C#N)=C(N)Oc3n[nH]c(CC(=O)OC)c32)cc1 (configuration not stated),-3.61% (inactive),
N#Cc1ccccc1S(=O)(=O)N1CCN(Cc2c(O)ccc3ccccc23)CC1,-22% (inactive),
CC(C)(C)c1ccc(OC2=CS(=O)(=O)c3ccccc32)cc1,,9.28 µM (active)
Cc1cccn2c(=O)c3cc(C(=O)NCC4CCCO4)c(=N)n(Cc4ccc(F)cc4)c3nc12 (configuration not stated),,9.28 µM (active)
O=C(N/N=C\c1cc2c(cc1Cl)OCO2)c1ccc(Br)s1,19% (inactive),
Cc1no[n+]([O-])c1COc1ccccc1/C=C1\NC(=S)NC1=O,,10.4 µM (active)
COCC(C)OC(=O)c1c(N)n(CCCN2CCOCC2)c2nc3ccccc3nc12 (configuration not stated),-41.3% (inactive),
C/C(=N\OCC(=O)O)c1ccc(Cl)cc1,7.52% (inactive),

Compound,"activity change, negative = inhibition",Potency
Cc1nc2sc3c(c2c(=O)n1NC(=O)CCl)CCCC3,-26.3% (inactive),
CCOC(=O)N1CCN(C(=O)Cc2ccc(-n3c(=S)[nH]c4ccccc4c3=O)cc2)CC1,,13.1 µM (active)
Cc1nc(SCC(=O)N2CC(=O)Nc3ccccc32)c2c(C)c(C)sc2n1,0% (inactive),
CC1(c2ccc3ccccc3c2)NC(=O)N(CC(N)=O)C1=O (configuration not stated),22% (inactive),
CCOc1ccc(S(=O)(=O)Nc2ccc(S(=O)(=O)Nc3cc(OC)ccc3OC)cc2)cc1,-5.22% (inactive),
Cc1cc([N+](=O)[O-])c(-c2ccc(/C=N/n3cnnc3)o2)cc1Cl,7.67% (inactive),
Cc1sc2nc(SCCO)n(-c3ccccc3)c(=O)c2c1C,,10.4 µM (active)
Cc1cc(OCC(=O)Nc2c(C)n(C)n(-c3ccccc3)c2=O)ccc1[N+](=O)[O-],-12.6% (inactive),
O=[N+]([O-])c1ccc2nc(-c3ccccn3)[nH]c2c1,-13.9% (inactive),
CCCNC(=O)c1onc(CSc2ccc(F)cc2)c1C(=O)NC(C)C,,11.7 µM (active)
CN(Cc1nc2ccccc2s1)C(=O)c1ccc(F)cc1,18.1% (inactive),
C/C(=N\NC(N)=S)c1cccnc1,22.1% (inactive),
COc1cc(OC)cc(-c2nc3nc(C)c(CCC(=O)NCc4ccco4)c(C)n3n2)c1,24.9% (inactive),
Cc1csc(NC(=O)c2ccc(-c3ccc(Cl)cc3Cl)o2)n1,,4.65 µM (active)
CCc1ccc(NC(=O)CS(=O)CC(=O)N2CCN(c3ccccc3F)CC2)cc1 (configuration not stated),10.1% (inactive),
CC(C)(C)C1C/C(=C/c2ccco2)C(=O)/C(=C/c2ccco2)C1 (configuration not stated),,13.1 µM (active)
COc1cc(NC(=O)c2ccccc2)c(OC)cc1NC(=O)Cc1ccccc1,177% (inactive),
CCOc1ccc(NC(=O)CSc2nncn2C)cc1,30.9% (inactive),
CCOC(=O)CN(C)S(=O)(=O)c1ccc(-c2cc(C(=O)OC)sc2C(F)(F)F)cc1,9.24% (inactive),
Cc1ccc(C(=O)CCC(=O)N(C)CC(=O)Nc2c(Cl)cccc2Cl)cc1,21.6% (inactive),
CS(=O)(=O)N1CCc2cc(C(=O)Nc3ccccc3Br)ccc21,36.8% (inactive),
CCC(C)C(=O)Nc1ccccc1N1CCN(c2ccc(F)cc2)CC1 (configuration not stated),14.6% (inactive),
COc1ccc(CC(=O)Nc2cc(S(=O)(=O)N3CCCCC3)ccc2N2CCN(C)CC2)cc1,,6.57 µM (active)
c1cc(-c2nn[nH]n2)ccc1CN1CCCCC1,14% (inactive),
Cc1ccc(F)cc1S(=O)(=O)Nc1cccc(C(=O)N2CCCC(C(N)=O)C2)c1 (configuration not stated),-2.9% (inactive),
CCCCc1ccc(NC(=S)NCCCN2CCOCC2)cc1,-2.79% (inactive),

Compound,"activity change, negative = inhibition",Potency
CC(Sc1nnc(-c2cccs2)n1C1CC1)C(=O)NCC1CCCO1 (configuration not stated),24.7% (inactive),
CSc1ncccc1C(=O)Nc1ccc2c(c1)OCO2,0% (inactive),
Cc1ccc2nc(COc3ccc(N(C)S(=O)(=O)c4ccccc4)cc3)cc(=O)n2c1,,10.4 µM (active)
O=C(NCC1CCCO1)c1cc2c([nH]c3ccccc32)c(-c2ccc(F)cc2)n1 (configuration not stated),,9.28 µM (active)
COc1ccc(C(CNC(=O)c2ccc(S(=O)(=O)Nc3ccccc3F)cc2)N(C)C)cc1 (configuration not stated),-20% (inactive),
COc1cc2ccccc2cc1C(=O)N1CCOCC1,6.89% (inactive),
O=C(Cc1ccc(F)cc1)N/N=C/c1ccc2c(c1)OCO2,94.1% (inactive),
CCCCOc1ccc(NC(=O)[C@@H]2CCCN2C(=O)C2CCN(S(=O)(=O)c3ccc(C)cc3)CC2)cc1,,11.7 µM (active)
O=C(CCSc1ccccc1)N1CCN(c2ccccc2F)CC1,18.7% (inactive),
O=C(NCCC1CCCCN1S(=O)(=O)c1ccc(F)cc1)C(=O)NC1CC1 (configuration not stated),-4.85% (inactive),
Cc1ccc(OCCC(=O)OCC(=O)N2c3ccccc3NC(=O)C2(C)C)cc1,-1.08% (inactive),
Cc1ccccc1Cn1c2ccccc2c2cnn(CC(=O)NCc3ccco3)c(=O)c21,-25.7% (inactive),
Cc1ccc(S(=O)(=O)N2CCC(Oc3ccc(-n4cnnn4)cc3)CC2)cc1,76.6% (inactive),
O=C1CCC([N+](=O)[O-])C(c2ccccc2Br)N1 (configuration not stated),-26.5% (inactive),
O=C(OC1CCOC1=O)c1cccc(S(=O)(=O)Nc2ccc(F)cc2)c1 (configuration not stated),-31.8% (inactive),
Cc1cc(C(=O)NC2CC(C)(C)Cc3c2cnn3-c2ccccc2)n[nH]1 (configuration not stated),-4.15% (inactive),
COc1ccc(CNc2ncnc3ccccc23)cc1,-3.8% (inactive),
COc1ccc(N2C(=O)C(CC(=O)Nc3ccccc3)N(Cc3ccc(OC)c(OC)c3)C2=O)cc1 (configuration not stated),10.9% (inactive),
Cc1ccc(CN2CC(C(=O)N3CCN(S(=O)(=O)c4ccccc4)CC3)CC2=O)cc1 (configuration not stated),-5.27% (inactive),
COc1ccccc1C(C)NC(=O)Cc1ccsc1 (configuration not stated),2.57% (inactive),
CCN(C(=O)Cc1c(C(=O)O)n(CC)c2ccccc12)c1ccccc1C,41.7% (inactive),
COCCn1c(C)cc(C(=O)COC(=O)CNC(=O)c2ccco2)c1C,-4.29% (inactive),
CCOc1ccc(C(=O)NC2CCN(S(=O)(=O)CC)CC2)cc1,,2.33 µM (active)
CC1(NC(=O)CCS(=O)(=O)c2ccc(Cl)cc2)CCS(=O)(=O)C1 (configuration not stated),-29.7% (inactive),
Cc1ccc([N+](=O)[O-])cc1S(=O)(=O)N1CCCN(C)CC1,13% (inactive),
C=CCNC(=O)c1ccccc1SCc1c(C)noc1C,27.8% (inactive),

Compound,"activity change, negative = inhibition",Potency
Cc1c(CNCCc2ccccc2)c(C(=O)O)c(C)n1-c1ccccc1,0% (inactive),
CCOC(=O)N1CCC(NC(=O)C(NS(=O)(=O)c2ccc3c(c2)CCN3C(=O)CC)C(C)C)CC1 (configuration not stated),,16.5 µM (active)
O=C(COc1ccccc1O)NC1CCCC1,-9.08% (inactive),
O=C(NCCCN1CCCCC1)C1CCCN(c2ncnc3c2nc2n3CCCCC2)C1 (configuration not stated),0.744% (inactive),
COc1cc(OC)c(-n2cc(-c3ccc(Cl)cc3)[nH]c2=O)cc1Cl,55.8% (inactive),
CC(=O)Nc1ccc(NC(=O)c2ccc3c(c2)C(=O)N(c2ccccc2C)C3=O)cc1,-5.53% (inactive),
c1ccc(-c2nccc(-c3ccc(-n4cnc5ccccc54)cc3)n2)nc1,,4.15 µM (active)
O=C(O)c1cnn2c(C(F)(F)F)cc(-c3ccccc3)nc12,0.482% (inactive),
OC(COc1cccc(OCC(O)CN2CCCC2)c1)CN1CCCC1 (configuration not stated),20.7% (inactive),
CNc1ccc([N+](=O)[O-])cc1C(=O)O,-4.06% (inactive),
CCC(C)n1[nH]c(=O)c2c(C)cc(C)nc21 (configuration not stated),4.88% (inactive),
CCOCCCNC(=O)C(NC(=O)CNC(=O)c1ccccc1)c1ccc(OC)cc1 (configuration not stated),-7.96% (inactive),
Cc1ccc(NS(=O)(=O)c2ccc3c(c2)n(C)c(=O)c(=O)n3C)c(C)c1,23% (inactive),
CCOC(=O)C1=C(O)/C(=C/c2cc(C)n(-c3ccccc3)c2C)N=C1C,,0.657 µM (active)
Cc1ccc(-n2c(O)c(C=Nc3ccc(S(=O)(=O)Nc4ncccn4)cc3)c3ccccc3c2=O)cc1C,38.1% (inactive),
N#Cc1ccsc1NC(=O)CN1CCN(S(=O)(=O)c2cc(Cl)ccc2Cl)CC1,,4.15 µM (active)
Cc1csc(NC(=O)CSc2nc(=O)n(CCCN(C)C)c3c2CCC3)n1,5.37% (inactive),
COc1ccc(N=C(C)c2sc3ccccc3c2O)cc1,166% (inactive),
O=C(CNC(=O)c1cccnc1)N/N=C/c1cccnc1,32.2% (inactive),
Clc1ccc(CN2CCCCCC2)cc1Cl,,11.7 µM (active)
O=C(CC(=O)N/N=C\c1ccc(F)cc1)NCCc1ccccc1,2.04% (inactive),
CC(=O)Nc1c2c(nn1-c1ccc(C)cc1C)CS(=O)C2 (configuration not stated),-3.12% (inactive),
CCCOc1ccc(Cn2ccnc2)cc1[N+](=O)[O-],0% (inactive),
C=CCn1c(SCC(=O)NC(=O)Cc2ccccc2)nc2ccccc2c1=O,3.17% (inactive),
